Where “and” joins values, the source holds several entries; their conditions need not be identical. Identical values can stand only once. Among all 6,400 compounds or so, about 610 (9.5%) were called active. No stated cut-off is given here; in the data, active means activity change below about -70%; inconclusive means no clear call, values can overlap the other calls; inactive means above that. The sample as a whole holds a higher share of actives than the screen did. More than one record can exist for a structure, and the calls need not agree.

This assay can be described thus: Toxoplasma gondii ME49Luc growth in HeLa cells, luciferase, no IFN-y, primary screen (AID 1259421). Particulars: T. gondii ME49Luc in HeLa, 72 h, stronger effect = lower value, concentration not given here.
As for `CCOC(=O)CCNc1cc(N2CCc3ccccc3CC2)nc(-c2ccccn2)n1`, the activity change, negative = inhibition is -57.4% (inactive).

Consider `COc1cccc(OC)c1-c1ccc(C[C@H](NC(=O)c2c(Cl)cccc2Cl)C(=O)O)cc1`, for which the activity change, negative = inhibition is 4.91% (inactive). In the case of `COc1ccc2cccc(N3CCN(CCNC(=O)c4ccc(F)cc4)CC3)c2c1` it was 40.8% (inactive) and 23.4% (inactive).

In the case of `CCOc1ccc(Cc2nccc3cc(OCC)c(OCC)cc23)cc1OCC`, the activity change, negative = inhibition is -67.8% (inactive) and -79.8% (active). Turning to `CC[C@@H](C(=O)C(C)[C@@H](O)[C@H](C)CCc1ccc(C)c(O)c1C(=O)O)C1OC(CC)(C2CC[C@](O)(CC)[C@H](C)O2)C[C@@H]1C` (stereo partly drawn), the activity change, negative = inhibition is -85.8% (active). Turning to `CS(=O)(=O)CCNCc1ccc(-c2ccc3ncnc(Nc4ccc(OCc5cccc(F)c5)c(Cl)c4)c3c2)o1`, the activity change, negative = inhibition is -64.5% (inactive) and -82.3% (active).

For `CCC(CC)(NC(=O)C(C)C)C(=O)N[C@@H](CCCN=C(N)N)C(=O)NC1(C(=O)NC(c2ccc(F)cc2)c2ccc(F)cc2)CCCC1`, the activity change, negative = inhibition was 12.8% (inactive). As for `CCCCCCNC(=O)n1cc(F)c(=O)[nH]c1=O`, the activity change, negative = inhibition was -97.3% (active). Consider `C=C[C@]1(C)C[C@@H](OC(=O)CSC(C)(C)CNC(=O)[C@H](N)C(C)C)[C@@]2(C)[C@H](C)CC[C@]3(CCC(=O)[C@H]32)[C@@H](C)[C@@H]1O`, for which the activity change, negative = inhibition is -20.2% (inactive). With `CCc1cn([C@H]2C[C@H](O)[C@@H](CO)O2)c(=O)[nH]c1=O`, the activity change, negative = inhibition was 13.9% (inactive).

Regarding `CCN1CCN(Cc2ccc(Nc3ncc(F)c(-c4cc(F)c5nc(C)n(C(C)C)c5c4)n3)nc2)CC1`, the activity change, negative = inhibition was -82.7% (active). As for `CS(=O)(=O)Nc1ccc2oc3c(OC(F)F)ccc(C(=O)Nc4c(Cl)cncc4Cl)c3c2c1`, the activity change, negative = inhibition was 27.8% (inactive). In the case of `O=C(/C=C/c1ccccc1)c1ccc(O)cc1O` it was 65.1% (inactive); in that of `NC(N)=NCCNS(=O)(=O)c1cccc2cnccc12`, 0.419% (inactive) and 15.9% (inactive); in that of `CC[C@]12CCCN3CCc4c(n(c5ccccc45)[C@](O)(C(=O)OC)C1)[C@@H]32`, 8.44% (inactive) and 5.97% (inactive). On to `Oc1ccc([C@@H]2Oc3ccc(O)cc3[C@@H]3CCC[C@@H]32)cc1`, for which the activity change, negative = inhibition is 6.56% (inactive). On to `CC(C)(C)NC(=O)N[C@H](C(=O)N1C[C@H]2[C@@H]([C@H]1C(=O)NC(CC1CCC1)C(=O)C(N)=O)C2(C)C)C(C)(C)C` (stereo partly drawn), for which the activity change, negative = inhibition was 0.503% (inactive).

For `CCC(C)C(=O)O[C@H]1C[C@H](O)C=C2C=C[C@H](C)[C@H](CC[C@@H](O)C[C@@H](O)CC(=O)O)C21` (stereo partly drawn), the activity change, negative = inhibition was 4.96% (inactive). Take `COC(=O)Nc1ccc(-c2nc(N3CCOCC3)c3cnn(C4CCN(C(=O)OC)CC4)c3n2)cc1`: the activity change, negative = inhibition is 21.2% (inactive). `C[C@]12C=CC(=O)C=C1CCC1C2[C@@H](O)C[C@@]2(C)C1CC[C@]2(O)C(=O)CO` (stereo partly drawn): the activity change, negative = inhibition was 1.25% (inactive) and -8.87% (inactive). Take `CC1COC2(CCN(c3nc(=O)c4cc(C(F)(F)F)cc([N+](=O)[O-])c4s3)CC2)O1` (stereo not drawn): the activity change, negative = inhibition is 301% (inactive). As to `C=CC(=O)Nc1cccc(Oc2nc(Nc3ccc(N4CCN(C)CC4)cc3OC)ncc2Cl)c1`, the activity change, negative = inhibition was -35.2% (inactive). As for `Cn1nnc(-c2ccc(-c3ccc(N4C[C@H](CO)OC4=O)cc3F)cn2)n1`, the activity change, negative = inhibition is 60.5% (inactive). As to `CC[C@H](NC(C)C)[C@H](O)c1ccc(O)c2[nH]c(=O)ccc12`, the activity change, negative = inhibition is 3.71% (inactive).

`O=C(c1ccc(C(=O)N2CCC(N3CCCC3)CC2)c(Nc2ccccc2)c1)N1CCC(N2CCCC2)CC1`: the activity change, negative = inhibition is -4.76% (inactive). In the case of `NC(=O)N1C(=O)C(C(=O)c2cccs2)c2cc(Cl)ccc21` (stereo not drawn), the activity change, negative = inhibition is 8.36% (inactive) and 15.7% (inactive). On to `CC(=O)c1cnc2ccc(-c3cc(Cl)c(O)c(Cl)c3)nc2c1NC1CCC(CN(C)C)CC1` (stereo not drawn), for which the activity change, negative = inhibition was -87.5% (active). For the molecule `Cn1cc(C(=O)[C@@H]2CCc3nc[nH]c3C2)c2ccccc21`, the activity change, negative = inhibition is 3.43% (inactive). Turning to `C=C1CC2C3C=C(C)C4=CC(=O)CC[C@]4(C)C3CC[C@]2(C)[C@@]1(OC(C)=O)C(C)=O` (stereo partly drawn), the activity change, negative = inhibition was 10.5% (inactive) and -22.4% (inactive). As to `CC1(O)C(O)C(CO)OC1n1cnc2c(NC3CCCC3)nc(Cl)nc21` (stereo not drawn), the activity change, negative = inhibition was 13.4% (inactive). Consider `C[C@@H]1CN(CCCn2c3ccccc3c3ccccc32)C[C@H](C)N1`, for which the activity change, negative = inhibition was 18.2% (inactive).

Consider `C[N+]1(C)C2CC[C@H]1CC(OC(=O)C(O)c1ccccc1)C2` (stereo partly drawn), for which the activity change, negative = inhibition is 10.1% (inactive). As for `C=C(C)[C@@H]1CC[C@]2(C(=O)O)CC[C@]3(C)[C@H](CC[C@@H]4[C@@]5(C)CC[C@H](OC(=O)CC(C)(C)C(=O)O)C(C)(C)[C@@H]5CC[C@]43C)[C@@H]12`, the activity change, negative = inhibition is -18.2% (inactive). With `CO/N=C(\C(=O)N[C@@H]1C(=O)N2C(C(=O)O)=C(CSC(=O)c3ccco3)CS[C@H]12)c1csc(N)n1`, the activity change, negative = inhibition was 17.6% (inactive) and -30.2% (inactive).

For the molecule `COc1ccc(/C=C/c2cc(O)cc(O[C@@H]3O[C@H](CO)[C@@H](O)[C@H](O)[C@H]3O)c2)cc1`, the activity change, negative = inhibition is 12.1% (inactive).

As to `CCCNC(=O)Nc1ccc(Oc2ncnc3cc(OC)c(OC)cc23)cc1Cl`, the activity change, negative = inhibition is 6.99% (inactive). Turning to `CC(C)C[C@H](NC(=O)[C@@H](O)[C@H](N)Cc1ccccc1)C(=O)O`, the activity change, negative = inhibition is -0.518% (inactive) and 15% (inactive). Consider `Cc1cc(OCC(=O)O)cc(C)c1Cc1ccc(O)c(C(C)C)c1`, for which the activity change, negative = inhibition is 1.47% (inactive). In the case of `O=C(NC1CCN(CCc2c[nH]c3ccccc23)CC1)c1ccccc1` it was 10.9% (inactive); in that of `CN[C@@H](C)[C@H]1[C@H](O)C[C@@]2(C)[C@@H]3CC[C@H]4C(C)(C)[C@@H](NC)CC[C@@]45C[C@@]35CC[C@]12C`, 6.16% (inactive).

With `COc1cc2c(cc1OC)[C@@H]1CC(=O)[C@@H](CC(C)C)CN1CC2`, the activity change, negative = inhibition was 11.3% (inactive) and 8.82% (inactive).

Regarding `CCO[C@@H](Cc1ccc(OCCc2ccc(OS(C)(=O)=O)cc2)cc1)C(=O)O`, the activity change, negative = inhibition is 11% (inactive). In the case of `CN(CCOc1ccc(CC(Nc2ccccc2C(=O)c2ccccc2)C(=O)O)cc1)c1ccccn1` (stereo not drawn) it was 1.37% (inactive); in that of `O=c1n(CC2CO2)c(=O)n(CC2CO2)c(=O)n1CC1CO1` (stereo not drawn), 36.1% (inactive).

With `CN1c2cc(O)c(N=NC(N)=O)cc2CC1S(=O)(=O)O` (stereo not drawn), the activity change, negative = inhibition was -1.43% (inactive). With `N[C@@H](C(=O)O)C1=CCC=CC1`, the activity change, negative = inhibition is -2.48% (inactive). Consider `NC1CCN(c2c(F)cc3c(=O)c(C(=O)O)cn(C4CC4)c3c2Cl)C1` (stereo not drawn), for which the activity change, negative = inhibition is -79.3% (active). As to `CC(C)(C)NCC(O)COc1cccc2c1C[C@H](O)[C@H](O)C2` (stereo partly drawn), the activity change, negative = inhibition is 4.27% (inactive). As for `c1ccc(CNc2ncnc3nc[nH]c23)cc1`, the activity change, negative = inhibition was 9.71% (inactive) and 7.45% (inactive). Turning to `O=C(O)c1ccc2cc(-c3ccc(O)c(C45CC6CC(CC(C6)C4)C5)c3)ccc2c1`, the activity change, negative = inhibition was -56% (inactive). As to `CCC[C@@H]1C[C@@H](C(=O)N[C@@H](C2O[C@H](SC)[C@H](O)[C@@H](O)[C@H]2O)[C@H](C)Cl)N(C)C1` (stereo partly drawn), the activity change, negative = inhibition is -0.424% (inactive). In the case of `CCC(CC)CC1(C(=O)Nc2ccccc2SC(=O)C(C)C)CCCCC1`, the activity change, negative = inhibition is -68.8% (inactive).

In the case of `Cc1nc(NC(=O)N2CCC[C@H]2C(N)=O)sc1-c1ccnc(C(C)(C)C(F)(F)F)c1`, the activity change, negative = inhibition is -3.31% (inactive).

Take `CC1(C)CC(=O)c2c(C(F)(F)F)nn(-c3ccc(C(N)=O)c(NC4CCC(OC(=O)CN)CC4)c3)c2C1` (stereo not drawn): the activity change, negative = inhibition is -75.4% (active).

In the case of `Cc1cc(C)c(Nc2ccnc(Nc3ccc(C#N)cc3)n2)c(C)c1`, the activity change, negative = inhibition is -44.9% (inactive). For `C=CCN1CCc2nc(N)sc2CC1`, the activity change, negative = inhibition was 0.82% (inactive).

Turning to `C#CC1(OCC(O)CN2CCN(c3cccc(C(F)(F)F)c3)CC2)CCCCC1` (stereo not drawn), the activity change, negative = inhibition is -34.5% (inactive). In the case of `CN1CCN(CCCCN2C(=O)CN(/N=C/c3ccc(-c4ccc(Cl)cc4)o3)C2=O)CC1`, the activity change, negative = inhibition is 16.2% (inactive). Take `CO[C@@]1(NC(=O)C2SC(=C(C(N)=O)C(=O)O)S2)C(=O)N2C(C(=O)O)=C(CSc3nnnn3C)CSC21` (stereo partly drawn): the activity change, negative = inhibition was 5.67% (inactive). For `Nc1ncnc2nc(-c3ccc(N4CCOCC4)nc3)cc(-c3cccc(Br)c3)c12`, the activity change, negative = inhibition is -21.2% (inactive) and -9.62% (inactive). In the case of `COc1cc2ncnc(Oc3cccc(NC(=O)Nc4cc(C(C)(C)C(F)(F)F)on4)c3)c2cc1OC` it was -78.4% (active); in that of `C=CCOC(Cn1ccnc1)c1ccc(Cl)cc1Cl` (stereo not drawn), 26.1% (inactive) and 17.1% (inactive). For the molecule `CC1(C)O[C@H]2CC(=O)OC[C@]23[C@H]2CC[C@@]4(C)[C@H](c5ccoc5)OC(=O)[C@H]5O[C@]54[C@]2(C)C(=O)C[C@@H]13`, the activity change, negative = inhibition is 7.46% (inactive). In the case of `Oc1c(Cl)cc(Cl)cc1Sc1cc(Cl)cc(Cl)c1O` it was -82.5% (active) and -6.64% (inactive). For `COCC(=O)O[C@]1(CCN(C)CCCc2nc3ccccc3[nH]2)CCc2cc(F)ccc2[C@@H]1C(C)C`, the activity change, negative = inhibition is -74.4% (active) and -72.6% (active).

Consider `CCCCCCCCCC(=O)N[C@@H](Cc1c[nH]c2ccccc12)C(=O)N[C@H](CC(N)=O)C(=O)N[C@@H](CC(=O)O)C(=O)N[C@@H]1C(=O)NCC(=O)N[C@@H](CCCN)C(=O)N[C@@H](CC(=O)O)C(=O)N[C@H](C)C(=O)N[C@@H](CC(=O)O)C(=O)NCC(=O)N[C@H](CO)C(=O)N[C@@H]([C@@H](C)CC(=O)O)C(=O)N[C@@H](CC(=O)c2ccccc2N)C(=O)O[C@@H]1C`, for which the activity change, negative = inhibition is 5.37% (inactive). Regarding `c1ccc2[nH]c(-c3nc4ccccc4[nH]3)nc2c1`, the activity change, negative = inhibition was 156% (inactive).

Regarding `CC(C)CN(C[C@@H](O)[C@H](Cc1ccccc1)NC(=O)O[C@H]1CCOC1)S(=O)(=O)c1ccc(N)cc1`, the activity change, negative = inhibition was 0.811% (inactive). `COC(=O)c1ccc2c(C(=Nc3ccc(N(C)C(=O)CN4CCN(C)CC4)cc3)c3ccccc3)c(O)[nH]c2c1`: the activity change, negative = inhibition was -75.7% (active). As for `CC[C@H](C)[C@H]1O[C@]2(CC[C@@H]1C)C[C@@H]1C[C@@H](C/C=C(\C)[C@@H](O[C@H]3C[C@H](OC)[C@@H](O[C@H]4C[C@H](OC)[C@@H](O)[C@H](C)O4)[C@H](C)O3)[C@@H](C)/C=C/C=C3\CO[C@@H]4[C@H](O)C(C)=C[C@@H](C(=O)O1)[C@]34O)O2`, the activity change, negative = inhibition is -65% (inactive) and -79.5% (active). Consider `N#Cc1cc2c(OCC(O)CN3CCN(C(c4ccccc4)c4ccccc4)CC3)cccc2[nH]1` (stereo not drawn), for which the activity change, negative = inhibition is -30% (inactive).

Turning to `C=CCNC(=O)c1cc([N+](=O)[O-])cc2c(=O)[nH]c(Nc3ccc(Cl)c(Cl)c3)nc12`, the activity change, negative = inhibition was 3.13% (inactive) and -6.94% (inactive). On to `C[C@]12CCC3c4ccc(O)cc4CCC3C1CC[C@@H]2O` (stereo partly drawn), for which the activity change, negative = inhibition was -87.4% (active).

The values above are taken from PubChem BioAssay AID1259421 (Broad Institute, 2018).
